From PubChem
KB-V1 cytotox = kills drug-selected multidrug resistant KB-V1 cells | KB-V1 MDR cells viability, CellTiter-Glo, 72 h | Potency, µM (titrated, usually from 46.1 µM), usual class: cytotoxic | hit rate 3.4% among 400,000; also: nearly all actives have a fitted effect of over 60% in size
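Cytotoxicity toward P-gp-expressing KB-V1 cells was determined as loss of CellTiter-Glo luminescence after 72 h at 37 degrees C. Compounds were tested in quantitative HTS format across a concentration range, with curves fitted to normalized data.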
DT40 TDP1 no CPT = qHTS for Inhibitors of human tyrosyl-DNA phosphodiesterase 1 (TDP1): qHTS in cells in absence of CPT; DT40 Tdp1-/- hTDP1 cells, no CPT, ATP luminescence, 48 h; Potency, µM (top dose mostly 46.2 µM), without a hit: at the top dose activity change, negative = growth inhibition, hits mostly inhibitors; hit rate 15% among 420,000; AID 686978, 2013; also: nearly all actives have a fitted effect of over 55% in size
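Chicken DT40 Tdp1-/- cells stably complemented with human TDP1 were seeded at 400 cells/well with DMSO in place of 20 nM camptothecin. After compound pinning, cells grew at least 48 hr at 37 °C; viability read by CellTiter-Glo luminescence.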
HT1080NT lethal = kills 2HG-producing HT-1080-NT fibrosarcoma cells. Potency, µM (titrated, usually from 46.1 µM), for inactives: at the highest dose activity, negative = less viability, actives largely listed as cytotoxic. HT-1080-NT fibrosarcoma viability, CellTiter-Glo ATP luminescence, 48 h. hit rate 1.6% among 360,000;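 also: NT is the 2HG producing partner of a matched IDH1 knockdown line; 0% = DMSO-treated cells and -100% = media-only wells without cells; nearly all actives have a fitted effect of over 55% in size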
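750 cells/well, RPMI + 5% FBS; 2 h settle, compound pin-transfer, 48 h at 37 degrees C. CellTiter-Glo 10 min RT, luminescence. Normalized to DMSO and media-only wells.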
HT1080 IDH1KD tx = HT-1080 IDH1 knockdown cell toxicity (counter line). hit rate 2% among 360,000. AID 686971. Potency, µM (series often up to 46.1 µM), without a hit: at the top dose activity, negative = toxicity, most hits filed as cytotoxic. HT-1080 IDH1 knockdown viability, ATP luminescence, 48 h;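 also: 0% = DMSO wells and -100% = cell-free medium wells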
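CellTiter-Glo luminescence after 48 h compound exposure at 37 degrees C of IDH1-knockdown HT-1080 cells in 5% FBS RPMI. %Activity scaled between DMSO wells and cell-free media wells, with curves fitted and assigned curve classes.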
DT40 TDP1 CPT = growth inhibition of DT40 Tdp1-/-;hTDP1 cells with camptothecin (screen for TDP1 inhibitors) | chicken DT40 Tdp1-/-;hTDP1 cells + 20 nM CPT, ATP luminescence, 48 h | Potency, µM (titrated, usually from 46.2 µM), inactives show at the top dose activity change, negative = growth inhibition, hits mostly inhibitors | hit rate 12% among 420,000; also: nearly all actives have a fitted effect of over 55% in size
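Cell growth measured by CellTiter-Glo luminescence after a minimum 48 h, 37 C compound exposure with 20 nM CPT in Tdp1-knockout DT40 cells stably expressing hTDP1, seeded 400/well; qHTS titration format.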
KB-3-1 tox = kills parental KB-3-1 adenocarcinoma cells; KB-3-1 viability, CellTiter-Glo ATP luminescence, 72 h; Potency, µM (series often up to 46.1 µM), most hits filed as cytotoxic; hit rate 1.4% among 400,000; AID 1347075; also: nearly all actives have a fitted effect of over 60% in size
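Parental KB-3-1 viability, qHTS format: 72 h compound exposure, 37 °C; CellTiter-Glo; media-only wells and DMSO plates as controls; concentration-effect fits on corrected data.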
Active calls of the source: *; i = inactive; u = inconclusive; x = no result shown; ! = not active in a repeat; [ ] = dose if it differs, or a comment. An excerpt weighted towards active compounds, which were near 19% of everything screened. Calls follow the shape of the dose curve; as a rule, active = well fitted curve in the direction sought with a large enough effect; inconclusive = small, poorly fitted or top-dose-only effect, or another doubt; inactive = no such curve, though single readings can be large; an effect the other way counts as inactive or inconclusive. Unless noted, % is scaled to controls: 0 for no effect and ±100 for the full control effect; potency is read from the fitted curve at half-maximal effect.

SMILES | KB-V1 cytotox | DT40 TDP1 no CPT | HT1080NT lethal | HT1080 IDH1KD tx | DT40 TDP1 CPT | KB-3-1 tox
COc1ccc(C(=Cc2ccccc2)C(=O)O)cc1 | u | -12% | -1% | 4% | 10% | i
CCOc1cccc(OCCn2cnc3ccccc3c2=O)c1 | i | -1% | 18% | 12% | 15% | i
COC(=O)c1ccc(COc2cc(C)ccc2C)o1 | i | -2% | 10% | 7% | 1% | i
Cc1ccc(N(C)C(=O)c2cc(S(=O)(=O)N3CCCC3)cn2C)cc1 | i | -26% | -11% | -3% | -29% | i
O=C1c2ccccc2C(=O)c2c1ncn2-c1ccccc1 | 21µM* | 5.2µM* | u | -18% | 5.8µM* | u
COc1ccc(-c2noc(=O)n2CC(=O)N2CCC(Cc3ccccc3)CC2)cc1 | i | 23µM* | 3% | 4% | u | i
COc1ccc(S(=O)(=O)N(C)CC(=O)NC2CCCC2)cc1OC | x | -1% | 1% | 4% | 1% | x
CCCNC(=O)c1c(N)n(-c2cccc(OC)c2)c2nc3ccccc3nc12 | u | u | -13% | -14% | u | i
CC1(C(=O)N/N=C/c2ccccc2)CC1(Cl)Cl (centres undefined) | u | -16% | 1% | 5% | -4% | i
COCCNC(=O)CN1C(=O)NC2(CCCc3cc(OC)ccc32)C1=O (centres undefined) | i | 1% | 10% | 20% | 8% | i
Cc1ccccc1OCCn1cc(C=O)c2ccccc21 | 16µM* | -37% | -29% | u | u | u
OC1(C#Cc2c(-c3ccsc3)oc3ccc(N4CCOCC4)cc23)CCCCC1 | i | u | u | u | u | u
COc1cccc2c(C)nc(Nc3nc(CSc4nnc(C)s4)cc(=O)[nH]3)nc12 | i | 18µM* | 9% | 3% | 23µM* | i
O=C(c1cccc(N2C(=O)C3C4C=CC(C4)C3C2=O)c1)N1CCN(c2ccc(F)cc2)CC1 (centres undefined) | i | u | 0% | 4% | u | i
N#Cc1ccc(CC(=O)c2ccccc2)[nH]c1=O | i | 6% | 1% | 13% | 10% | i
CCOc1ccc(NC(=O)CC2Nc3cccc4cccc(c34)NC2=O)cc1 (centres undefined) | i | 16µM* | x | x | u | i
Cc1ccc(CN2CCc3nc(N4CCN(C)CC4)ncc3C2)s1 | i | u | x | x | u | i
O=S1(=O)CCO[C@H]2Cc3ccccc3[C@H]2N1Cc1ccccc1F | i | u | 0% | -14% | 23µM*! | i
CCCN(Cc1cc2cc(OC)ccc2[nH]c1=O)C(=O)c1ccco1 | i | 16µM* | 2% | 0% | 29µM* | i
COc1ccc(S(=O)(=O)N2CCOC23CCN(C(=O)c2ccccc2OC)CC3)cc1 | i | -26% | 5% | 8% | 13% | i
COc1ccc2c(C)c(CC(=O)NCCc3ccccc3)c(=O)oc2c1OC | i | -14% | x | x | 0% | i
Cc1ccc2nc(-c3cc(NC(=O)/C=C/c4ccccc4)ccc3Cl)oc2c1 | i | 16µM* | x | x | 23µM* | i
CCCCN(CC)CCNC(=O)c1cc2cc3ccc(Cl)cc3nc2o1 | i | u | 3% | 0% | 16µM* | i
CN1c2ccc(Cl)cc2C(=O)NC1c1ccc([N+](=O)[O-])s1 (centres undefined) | i | 23µM* | u | 23µM* | 21µM* | i
COc1ccc2cc(CN(C)C(=O)CN3C(=O)NC4(CCCC4)C3=O)ccc2c1 | u | 23µM* | -1% | -4% | u | i
SMILES | KB-V1 cytotox | DT40 TDP1 no CPT | HT1080NT lethal | HT1080 IDH1KD tx | DT40 TDP1 CPT | KB-3-1 tox
CCCCc1nc2n[nH]c(N)c2c2c1CCC2 | 0.65µM* | -16% | -12% | -8% | -13% | u
Cc1ccccc1CN1C(=O)C(O)(CC(=O)c2ccccc2)c2cc(Cl)ccc21 (centres undefined) | x | u | x | x | -102% | x
CCn1c(=NC(=O)C2COc3ccccc3O2)sc2c(C)ccc(OC)c21 (centres undefined) | u | 12µM* | -1% | 0% | 21µM* | u
COc1ccc(/C=N/NC(=S)Nc2ccccc2)cc1COc1ccc(Br)cc1 | i | u | -28% | u | 15µM* | i
Cc1nc(CC(=O)Nc2nccs2)cs1 | i | -11% | 10% | 19% | -9% | i
Cc1ccc2nc(-c3cc(NC(=O)c4ccc5c(c4)OCCO5)ccc3Cl)oc2c1 | u | 16µM* | x | x | u | i
O=C(O)c1c(Cl)cccc1Nc1ccccc1 | i | 23µM* | -5% | -3% | -10% | i
O=C(CSc1nc(-c2ccco2)cc(C(F)(F)F)n1)NCCN1CCOCC1 | i | u | 4% | 9% | -20% | i
CC(C)(C)[C@@H]1CCC(=O)N(CC[C@H](Sc2ccc(Br)cc2)c2ccccc2)CC1 | u | 11µM* | u | u | 18µM* | u
O=C(CN1C(=O)NC2(CCCC2)C1=O)Nc1ccccc1C(F)(F)F | i | -9% | 15% | 2% | 5% | i
COC(=O)c1ccc(Cn2c(C)c(C(=O)NCc3ccc(Cl)c(Cl)c3)sc2=O)o1 | u | 21µM* | u | u | u | i
O=C(CSc1nnc2c(n1)[nH]c1ccc(S(=O)(=O)N3CCOCC3)cc12)Nc1ccccc1Cl | i | -23% | -3% | 1% | u | i
c1ccc(Cc2c(-c3ccccc3)nc3c4ccccc4ccn23)cc1 | i | u | 5% | 8% | u | i
COc1cccc(C2=CC(c3ccccc3)n3nnnc3N2)c1 (centres undefined) | 6.5µM* | 3.7µM* | 7.9µM* | u | 5.8µM* | u
CCOC(=O)C1=C(COc2ccccc2)NC(=O)NC1c1cccc([N+](=O)[O-])c1 (centres undefined) | i | -10% | 5% | 4% | 3% | i
